LASV entry inh: Lassa virus entry inhibition. Lassa virus pseudotype entry inhibition, cell reporter. Potency, µM (titrated, usually from 37.9 µM), for the others: top-dose activity change, negative = inhibition, most hits filed as inhibitors. 300,000 tested, 1.2% active. AID 540256; calls by dose curve; tested in HEK293 cells; note: potency is the fitted concentration of half-maximal effect; % is set by controls: 0 for no effect and ±100 for the full control effect; nearly all actives have a fitted effect of over 50% in size
Cycloheximide cs: counter-screen for Shiga toxin inhibitors: cycloheximide protein synthesis inhibition. cell reporter, cycloheximide protein synthesis inhibition counterscreen. max response, %. 300,000 tested, 12% active. AID 2314; in the data active = max response mostly above about 13%, no sharp cut-off; inactive = mostly below about 14%; note: read at 38.3 µM for the half of the compounds with a filed dose; 0% is about no effect
FMDV antiviral: blocks foot and mouth disease virus; FMDV antiviral cell-based qHTS; Potency, µM (doses to about 57.9 µM), without a hit: at the highest dose activity change, negative = inhibition, usual class: inhibitors; 410,000 tested, 1.2% active; calls by dose curve; tested in HEK293T cells; note: read-out not given here; potency is the fitted concentration of half-maximal effect; % is set by controls: 0 for no effect and ±100 for the full control effect; nearly all actives have a fitted effect of over 45% in size
Shiga toxin inh: inhibitors of Shiga toxin in Vero cells; Vero cells, Shiga toxin protein synthesis inhibition reporter; inhibition, % at 38.7 µM; 290,000 tested, 9.2% active; AID 2315; in the data active = inhibition mostly above about 28%, no sharp cut-off; inactive = mostly below about 43%; note: 0% is about no effect
HCV inhibitor: HCV inhibition; Huh7.5.1 HCVcc-Cre infection, luciferase reporter, 44 h; Potency, µM (series often up to 41.8 µM), without a hit: at the highest dose activity change, negative = inhibition, actives largely listed as inhibitors; 340,000 tested, 3.4% active; AID 651820; active = well fitted inhibition curve with a large enough effect; inconclusive = small, poorly fitted or top-dose-only effect, or another doubt; inactive = no such curve, though single readings can be large or run the other way; note: potency is the fitted concentration of half-maximal effect; % is set by controls: 0 for no effect and ±100 for the full control effect
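HCVcc-Cre virus at an moi near 0.5 was added right after compound to cells cultured 4 h from seeding (1,000 cells/well). Luciferase activity was determined 44 h later, 15 min after substrate addition at RT.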
Marburg entry inh: blocks Marburg virus binding to or entry into cells. Potency, µM (series often up to 37.8 µM), without a hit: at the top dose activity change, negative = inhibition, most hits filed as inhibitors. Marburg virus pseudotyped entry inhibition, cell reporter. 300,000 tested, 1.8% active. AID 540276; calls by dose curve; tested in HEK293 cells; note: potency is the fitted concentration of half-maximal effect; % is set by controls: 0 for no effect and ±100 for the full control effect
Starred values were filed as active, the others as inactive; u = inconclusive; x = not tested or not shown; ! = a repeat was not active; [ ] = remark or other dose. Compounds with a hit are over-represented: about 13% of the library has one in this group of screens.

SMILES	LASV entry inh	Cycloheximide cs	FMDV antiviral	Shiga toxin inh	HCV inhibitor	Marburg entry inh
CCOC(=O)c1cc2sccc2n1CC(=O)Nc1ccc2c(c1)OCCO2	8%	18*	22%	45	-10%	u
CC(C)(C)NC(=O)CSc1ncnc2c1nnn2Cc1ccccc1Cl	18µM*	-4	u	-3	u	u
COCCNC(=O)C1(C)Cc2c(-c3cccc(C(F)(F)F)c3)ccnc2O1 (stereo unspecified)	x	x	-28%	x	x	x
CN1CCN(CCCC(=O)c2ccc(C3CCCC3)cc2)CC1	u	29*	-6%	54*	u	u
O=C(CSc1nnc(-c2ccccn2)o1)Nc1ccccc1Cl	x	33*	60%	71*	-1%	u
CCCn1c(N/N=C(C)\C=C\c2ccccc2)nc2c1c(=O)[nH]c(=O)n2C	x	-2	x	-17	x	x
Cn1ccnc1SCC(=O)Nc1cccc(S(=O)(=O)N2CCCCCC2)c1	u	2	12%	-5	2%	u
O=C(NCc1cccnc1)/C(=C/c1ccc(-c2cccc(Cl)c2)o1)S(=O)(=O)c1ccccc1	12%	-9	u	-27	28%	u
COC(=O)c1ccc(-c2ccc(/C=N/NC(=O)Cc3nnc(N)s3)o2)cc1	10%	24*	-6%	39	-5%	u
Cc1cccc(N2C(=O)NC(=O)/C(=C\c3cnc(-c4ccccc4)nc3)C2=O)c1	18%	14*	-12%	43	11µM*	u
O=c1c2c3c(sc2ncn1/N=C/c1ccco1)CCCC3	u	12	38%	76*	-23%	30%
CCOC(=O)C(CC1=CS(=O)(=O)c2ccc(Cl)cc21)(NC(C)=O)C(=O)OCC	x	x	-5%	x	x	x
Cc1cc(C(=O)CCC(=O)N(C)CC(=O)Nc2c(Cl)cccc2Cl)c(C)s1	0%[46.1 µM]	x	-9%	x	2%	-4%
O=C(CCCO)N/N=C/c1ccccc1[N+](=O)[O-]	22%	1	38%	39*	16%	u
COc1ccc(/C=C/C(=O)O/N=C(\N)c2cccnc2)cc1OC	x	29*	4%	25	13%	0%
CCN(CC)CCCNC(=O)c1sc2ncn(CC(=O)Nc3ccc(C)c(Cl)c3)c(=O)c2c1C	x	-5	-8%	-10	14µM*	x
COc1ccc(CN2CCN(Cc3nc4ccccc4s3)CC2CCO)c(C)c1C (stereo unspecified)	x	-2	u	-1	6.3µM*	x
CCCCCC(=O)Nc1ccc2ccccc2c1	u	50*	57%	61*	-8%	4%
COc1ccc(NS(=O)(=O)c2cc(NC(=O)c3ccc(=O)[nH]n3)ccc2C)cc1	x	x	34%	x	u	x
CC(C)(C)[C@H]1C=C(C(N)=O)O[C@@H](OCc2ccc(CO)cc2)C1	x	13*	8%	40	-4%	x
O=C(Nc1ccc2c(c1)CCC2)c1cccc(F)c1	u	75*	1%	113*	-17%	u
CC(C)(C)C(=O)Nc1ccc(-c2nnc3n2CCCCC3)cc1	x	1	-4%	-11	21%	x
COc1ccc(CNC(=O)C/C(C)=N/NC(=O)C23CC4CC(CC(C4)C2)C3)cc1	-1%	29*	-4%	53*	12%	3%[46.1 µM]
O=C(Nc1ccccn1)c1ccc(=O)[nH]n1	1%	7	-3%	-7	0%	u
O=C(c1cc(-c2ccccc2)on1)N1CCCC1	u	30*	x	149*	2%	u
SMILES	LASV entry inh	Cycloheximide cs	FMDV antiviral	Shiga toxin inh	HCV inhibitor	Marburg entry inh
Cc1cc2ncn(C(=O)N3CCCCC3)c2cc1C	u	13	34%	36	12%	6%
O=C(CCC(=O)N(CC(=O)NC1CCCCC1)c1ccc(F)cc1)Nc1nccs1	14%[46.1 µM]	-2	16%	-4	7%	1%[46.1 µM]
COc1cc(OC)cc(C(=O)N[C@H](C(=O)Nc2nc3c(s2)CCCC3)C(C)C)c1	0%	13	16%	28	u	-25%
CCCn1c2ccccc2c2cnn(CC(=O)NC(C)CC)c(=O)c21 (stereo unspecified)	-8%[46.1 µM]	1	-19%	-8	-10%	x
Cc1ccc(-c2cc(NC(=O)COc3ccc(Cl)cc3C)on2)cc1	13%[46.1 µM]	x	16%	x	x	28%[46.1 µM]
Cc1ccc(NC(=O)C(=O)c2c[nH]c3ccccc23)cc1	x	33*	18%	47*	-7%	x
Cc1cc(C)c(N(Cc2ccccc2)S(=O)(=O)c2ccc(OCCNC(=O)c3cc4ccccc4o3)cc2)c(C(=O)NO)c1	x	-8	0%	-3	x	x
COCC(=O)Nc1ccc2nc3n(c(=O)c2c1)CCCCC3	x	12*	12%	13	6%	x
O=C(Nc1ccc2oc(=O)ccc2c1)c1ccc(-c2ccccc2[N+](=O)[O-])o1	-11%	7	-27%	29	u	u
O=C(Nc1ccccn1)c1cc2cc([N+](=O)[O-])ccc2s1	x	40*	47%	79*	2%	x
O=C(COc1ccccc1[N+](=O)[O-])Nc1ccc(Br)cc1	-4%[46.1 µM]	49*	25%	114*	4%	u
O=C(Nc1ncccn1)c1cc(-c2cccc(Br)c2)nc2ccccc12	-3%	-1	u	14	u	u
CCOC(=O)c1c(C)[nH]c(C(=O)N2CCN(C(=O)OCC)CC2)c1C	u	-3	-9%	-15	-1%	6%[46.1 µM]
O=C(O)CSc1nnc(NC(=O)c2ccc3c(c2)OCO3)s1	8.9µM*	-9	u	-27	17%	u
O=C(Nc1ccc(Oc2cccnc2)nc1)c1ccc(C(F)(F)F)cc1	-13%[46.1 µM]	17	u	19	2.2µM*	5.6µM*
C=CCn1cccc(C(=O)Nc2ccc(Cl)cc2)c1=O	x	36*	10%	64*	11µM*	x
O=C(NCc1ccc(C(F)(F)F)cc1)c1ccc(-c2cccnc2)c2ccoc12	x	x	21%	x	x	x
Cc1ccccc1Nc1nc2nonc2nc1N1CCOCC1	2%	-2	-4%	-8	-13%	u
CSC(=S)N/N=C/c1ccccc1	29%[46.1 µM]	25*	7%	27*	24%	13%[46.1 µM]
CCCCOCC1CC(CC#CCN2CCCCC2)C(=O)O1 (stereo unspecified)	u	-6	-20%	11	u	u
O=[N+]([O-])c1ccc2c(c1)nc1n2CCN(CC2CCCO2)C1 (stereo unspecified)	x	28*	32%	24	1%	x
CC(=O)Nc1nc(C)c(Oc2ccc(Cl)cc2Cl)c(=O)[nH]1	u	-2	4%	20	12%	1%
CCOc1ccc(NC(=O)c2cccnc2C(=O)O)cc1	2%	18	0%	18	6%	1%
CN1CCN(c2ncc3nc(-c4cc(F)cc(F)c4)c(=O)n(-c4ccccc4)c3n2)CC1	x	x	-16%	x	x	x
CCCOC(=O)c1ccc(NC(=O)c2cc(OC)c(OC)c(OC)c2Br)cc1	u	-3	-11%	-5	7.1µM*	u
Cc1cc2nn(-c3cccc4ccccc34)nc2cc1N	28%	22*	38%	44*	8%	u

From PubChem BioAssay
